Akt phos inh: HTS Assay for Inhibitors of Akt Phophorylation: Primary Screen. activity change, % for hits at 50 µM. Neuro2A IGF-stimulated pAkt S473 HTRF, 20 min; active compounds read low. AID 651550, 2012. actives 0.32% (n = 360,000); in the data active means activity change below about -80%; inconclusive means mostly about -51% to -80%
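Single-point screen (50 µM final compound) in Neuro2A cells stimulated 20 min with 6 nM IGF at 37 deg C. After lysis, Ser473-phosphorylated Akt read by HTRF (ex 330 nm, em 615/665 nm) as the 665/615 ratio.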
Vif-APOBEC3G blk: qHTS for Inhibitors of Vif-A3G Interactions: qHTS | HeLa A3G-eYFP + Vif (tagged APOBEC3G with the HIV-1 protein that degrades it), YFP fluorescence, overnight | Potency, µM (titrated, usually from 46.1 µM), hits mostly inhibitors | actives 0.076% (n = 410,000) | AID 602310, 2012; further: nearly all actives have a fitted effect of over 60% in size
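HeLa cells stably expressing Vif and C-terminally eYFP-tagged A3G, seeded overnight at 37 deg C, then exposed to compound by pintool overnight at 37 deg C. Rise in yellow fluorescence (Ex 488/Em 500-530, Acumen) marks blocked Vif-driven A3G degradation.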
PTAP TSG101 blk: qHTS Assay for Iinhibitors of HIV-1 Budding by Blocking the Interaction of PTAP/TSG101 | 340,000 tested, under 10 active | Tumor susceptibility gene 101 protein (Homo sapiens), Q99816 | AID 493005, 2010 | Fluorescence polarization, FITC-PTAP peptide / Tsg101 binding | Potency, µM (series often up to 115 µM), most hits filed as inhibitors; active means well fitted inhibition curve with a large enough effect in the main read-out, with a control signal flat, not every such curve was filed as active; inconclusive means small, poorly fitted or top-dose-only effect, or effect the other way, or a change in a side signal; inactive means no such curve, though single readings can be large or run the other way
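Steps: Tsg101 binding domain dispensed (10 uM final), compounds pinned in DMSO, FITC-labeled PTAP-motif peptide added (50 nM final); after 20 min binding at room temperature, polarization measured.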
Vif-A3F inh: qHTS for Inhibitors of Vif-A3F Interactions: qHTS; HeLa A3F-eYFP + Vif (tagged APOBEC3F with the HIV-1 protein that degrades it), YFP fluorescence increase; Potency, µM (top dose mostly 46.1 µM); actives 0.2% (n = 390,000); further: nearly all actives have a fitted effect of over 65% in size
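Fluorescence increase (Ex 488/Em 500-530) after overnight compound treatment at 37 deg C flags inhibition of Vif-driven A3F-eYFP loss in stable HeLa A3F-eYFP/Vif cells seeded overnight beforehand.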
12-LOX inh: Primary qHTS assay for inhibitors of human arachidonate 12S-lipoxygenase (ALOX12): Round 2; actives 1.1% (n = 580,000); Polyunsaturated fatty acid lipoxygenase ALOX12 (Homo sapiens), P18054; purified 12hLO, xylenol orange hydroperoxide absorbance; Potency, µM (highest dose often 108 µM), hits mostly inhibitors; AID 1671190, 2021
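Purified human 12hLO (150 nM final) in 25 mM Hepes, 0.01% Triton X-100, pH 7.0 was preincubated 15 min at room temperature with compound. Then 40 uM arachidonic acid was added, 30 min. Hydroperoxide was read by Fe-XO absorbance ratio 573/405 nm.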
S-ASM inh: Inhibitors of Secretory Acid Sphingomyelinase (S-ASM): qHTS. Sphingomyelin phosphodiesterase (Homo sapiens), P17405. placental ASM, HMU-PC fluorogenic substrate, 60 min. Potency, µM (top dose mostly 57.5 µM), most hits filed as inhibitors. actives 0.006% (n = 340,000). AID 504937, 2011
Target sequence (P17405 47-631 limits assumed): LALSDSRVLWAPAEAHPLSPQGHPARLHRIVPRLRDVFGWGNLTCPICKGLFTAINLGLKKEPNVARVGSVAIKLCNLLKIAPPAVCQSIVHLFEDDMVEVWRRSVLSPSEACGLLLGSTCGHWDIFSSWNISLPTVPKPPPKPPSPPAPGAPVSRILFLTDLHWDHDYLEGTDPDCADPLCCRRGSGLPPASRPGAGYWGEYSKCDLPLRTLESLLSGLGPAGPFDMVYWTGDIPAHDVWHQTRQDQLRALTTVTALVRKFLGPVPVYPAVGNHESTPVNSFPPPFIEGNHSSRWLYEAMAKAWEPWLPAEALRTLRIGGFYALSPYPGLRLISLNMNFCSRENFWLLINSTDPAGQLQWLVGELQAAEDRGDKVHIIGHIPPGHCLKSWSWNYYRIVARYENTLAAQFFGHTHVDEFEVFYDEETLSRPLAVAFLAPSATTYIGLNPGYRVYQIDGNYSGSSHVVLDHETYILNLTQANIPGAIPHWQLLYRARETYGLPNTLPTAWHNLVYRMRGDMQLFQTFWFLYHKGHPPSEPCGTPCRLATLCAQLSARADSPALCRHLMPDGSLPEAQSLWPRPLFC
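Human placenta-derived ASM enzyme was preincubated with compound for 10 minutes at room temperature, then given fluorogenic substrate HMU-PC0 (9 uM final) for 60 minutes at 37 °C; a pH 10 stop preceded fluorescence reading at Ex 386/Em 447 nm.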
A number is an active result; 0 = inactive; ? = inconclusive; - = no result given; ! = not active in a repeat. The list is not random: actives were taken first. Their share in the collection is about 1.4%. Unless noted, the call rests on the fitted dose curve; in most records, active means well fitted curve in the direction sought with a large enough effect; inconclusive means small, poorly fitted or top-dose-only effect, or another doubt; inactive means no such curve, though single readings can be large; an effect the other way counts as inactive or inconclusive.

SMILES	Akt phos inh	Vif-APOBEC3G blk	PTAP TSG101 blk	Vif-A3F inh	12-LOX inh	S-ASM inh
CCC(=O)Oc1c(Sc2ccc(C)cc2)c(C)nn1-c1ccccc1	-	0	-	0	?	-
O=C(CSc1ccc(Cl)cc1)c1ccco1	-97%	0	0	0	-	0
O=C(SCc1c(O)c2ccccc2oc1=O)c1ccccc1	0	0	-	0	28µM	-
COc1ccccc1-c1noc(CCC(=O)Nc2cccc(C(F)(F)F)c2)n1	-104.8%	0	0	0	0	0
O=C(CN1C(=O)S/C(=C/C=C/c2ccccc2)C1=O)Nc1ccc(C(=O)O)cc1	0	0	0	0	0	0
COCCNC(=S)Nc1ccc(N2CCOCC2)c(S(=O)(=O)Nc2ccc(Cl)cc2)c1	0	0	-	0	5µM	-
CC(C)(C)c1ccc(OCC(=O)NNC(=O)CCc2ccccc2)cc1	0	0	0	0	0	0
Cc1cc(O)c2c(C)c(CC(=O)NCCc3cccc(F)c3)c(=O)oc2c1	-	-	-	-	28µM	-
Clc1ccc(OCCn2ccnc2)c(Cl)c1	0	0	0	0	0	0
CCC(C)(C(=O)NC1CCCCC1)N(C(=O)CNC(=O)c1ccccc1)c1ccccc1 (stereo unspecified)	-	-	-	-	0	-
CN1CC(=O)N(C2CCC2)Cc2c1ncnc2N1CCC(Cc2ccccc2)CC1	-	-	-	-	0	-
CC(C)c1ccc(NC(=S)NN2C(C)CCCC2C)cc1 (stereo unspecified)	0	0	0	0	28.2µM	0
O=C(CSc1nc2ccccc2o1)Nc1cccc(Cl)c1	-	-	-	-	0	-
Cc1cccc(N2CCN(CC(=O)Nc3nccs3)CC2)c1C	0	0	0	0	?	0
COCc1nc2ccccc2n1Cc1ccccc1	0	0	0	0	0	0
CCCn1c(=O)n(CC(=O)Nc2c(C)cccc2C)c(=O)c2c1nc(C)n2CCOC	-	-	-	-	0	-
CC(Sc1nnnn1C1CCCC1)C(=O)c1c[nH]c2ccccc12 (stereo unspecified)	-	-	-	-	0	-
O=C(CSc1oc(-c2ccco2)nc1S(=O)(=O)c1ccc(Cl)cc1)NCC1CCCO1 (stereo unspecified)	0	0	0	0	7.94µM	0
CCCc1nc2ccc(C)cn2c1Cc1ccsc1	0	0	-	-	0	-
Cc1ccccc1C([O-])=Nc1ccc[n+](-c2nc3ccccc3nc2NS(=O)(=O)c2ccccc2)c1	0	0	0	13µM	-	0
C[C@@H](NCCCc1cccc(C(F)(F)F)c1)c1cccc2ccccc12	-	0	-	-	8.9µM!	-
Cc1cccc(C(=O)NC(=S)NC(C)c2ccccc2)c1 (stereo unspecified)	0	0	0	?	6.3µM	0
CN(C)CCCN1C(=O)c2cccc3cccc(c23)C1=O	0	0	0	0	0	0
O=c1cc(O)nc(-c2ccccc2)s1	0	0	0	0	?	0
CCc1ccc(-n2nc3cc(C)c(NC(=O)c4ccccc4C)cc3n2)cc1	-	0	-	0	?	-
SMILES	Akt phos inh	Vif-APOBEC3G blk	PTAP TSG101 blk	Vif-A3F inh	12-LOX inh	S-ASM inh
COc1cc(Cl)ccc1-c1cccc(COc2cnc3c(ccn3CC(=O)O)c2)c1	-	-	-	-	63µM	-
COc1cc(OC)cc(C(=O)NC2CCN(c3cc(-c4ccc(F)cc4)[nH]n3)CC2)c1	-	-	-	-	0	-
Cc1cccc(N=C2NC(=O)S/C2=C\c2ccco2)c1	0	0	0	0	?	0
CC(=O)N/N=C/c1ccccc1OCCCOc1ccc(Cl)c(C)c1	-	-	-	-	0	-
O=C(O)/C(=C\c1cccc(F)c1)c1ccc(S(=O)(=O)N2CCCCC2)s1	0	0	0	0	0	0
Cc1nc(N)sc1-c1csc(Nc2ccccn2)n1	-110%	0	0	0	0	0
CCCc1cc(C(=O)OCC(=O)NC(=O)NC2CCCC2)sc1C	-	-	-	-	0	-
CC(C)CNC(=O)c1c(-n2cnnn2)sc2c1CCC2	-	-	-	-	0	-
CC(C)Sc1oc(-c2ccco2)nc1S(=O)(=O)c1ccc(F)cc1	0	0	0	0	28.2µM!	0
O=c1[nH]c2ccc(NC(=S)NC3CCCCC3)cc2[nH]1	0	0	0	0	0	0
Cn1nnc(NC(=S)NC(=O)c2ccc3ccccc3c2)n1	0	0	-	0	11.2µM	-
CC(=O)N1CCC(C(=O)N2CCC3(CC2)NC(=O)N(c2ccccc2)N3)CC1	-	-	-	-	1.58µM	-
CC(C)n1nc(C(=O)Nc2ccc(F)c(F)c2)c2ccccc2c1=O	-	-	-	-	0	-
Cc1cc(OC(=O)c2cc(Br)ccc2Cl)c([N+](=O)[O-])c(=O)[nH]1	0	0	0	0	35µM	0
O=C(NC1CC1)c1sc2cc([N+](=O)[O-])ccc2c1Cl	0	0	0	0	0	0
COc1ccccc1NS(=O)(=O)c1cc(NC(=O)c2n[nH]c3ccccc23)ccc1Cl	-	-	-	-	0	-
Cc1cccc(OC[C@H]2C[C@@H](NC(=O)c3ccc(C#N)cc3)[C@H](O)[C@@H]2O)n1	-	-	-	-	25µM	-
C=CCn1c(SCC(=O)Nc2ccccc2)nc2c1c(=O)[nH]c(=O)n2C	-	-	-	-	0	-
CC(NC(=O)c1sc2cc([N+](=O)[O-])ccc2c1Cl)C(C)(C)C (stereo unspecified)	0	0	0	0	32µM	0
COc1cc2ncnc(Nc3ccc(Cl)cc3F)c2cc1OC	-	-	-	-	20µM	-
O=C(Nc1ccc(Cl)c(C(F)(F)F)c1)/C(=C/c1ccc(F)cc1)c1ccc(-c2ccccc2)cc1	-	-	-	-	0	-
O=[S+]([O-])(NCC1CN(Cc2ccc3[nH]ccc3c2)CC12CN(c1ccccc1)C2)c1ccccc1 (stereo unspecified)	-	-	-	-	35.5µM	-
CCCCCC(=O)Nc1nc2c(s1)C[C@@H]1[C@](C)(CO)[C@H](O)CC[C@@]1(C)[C@@H]2CC(=O)NCCc1ccc(OC)c(OC)c1	-	-	-	-	0	-
O=C(Nc1ccc(Cc2ccncc2)cc1)Nc1ccc(Cl)c(Cl)c1	-	-	-	-	0	-
O=C(c1ccco1)N1CCN(CCCCOc2ccc(F)cc2)CC1	0	0	0	0	32µM	0
Cc1cc(F)ccc1S(=O)(=O)Nc1ccc(N2CCCC2)c(F)c1	-	-	-	-	4µM	-
COc1ccc2c(c1)CCCC(Br)C2=O (stereo unspecified)	0	0	0	?	39.8µM	0
c1cncc(-c2ccc3ncnc(NCc4cccs4)c3c2)c1	-	0	0	0	0	0

Compound activity: PubChem, National Center for Advancing Translational Sciences (NCATS)
